Assay results published in the supplement of paper PMC10849652.
About 7,900 targets were measured; listed, in parts, are those with a hit and a random draw of the rest. About 0.6% of all pairs of compound and target were hits. A number with no mark means an inactive call.

Columns and labels:
Test in all cases: log2 fold change, soluble protein after heating vs DMSO (PISA); higher = thermal stabilisation; K562 cells, 10 uM, 30 min; active = over 0.2 and 3.5 SD of the protein, either way, in both replicates (recomputed)
[1] = compound: CC1=C(C=C(C=C1)NC(=O)C2=CC(=CC=C2)C(C)(C)C#N)NC3=CC4=C(C=C3)N=CN(C4=O)C
Procedure, shortened: (§1)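 Values are thermal stability changes relative to control samples and are taken from duplicates. They are stated as log2 fold changes. Before quantification by TMTpro 16plex LC-MS/MS with equalised channel sums, K562 cells at 2×10^6 cells/mL were treated with 10 μM compound for 30 min, heated in aliquots for 3 min across 48°C-58°C, pooled, extracted in PBS with 0.5% NP-40 at 4°C, and centrifuged at 21,000xg for 90 min to give the soluble supernatant.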

[2] = compound: CC1=C(C=C(C=C1)NC(=O)C2=CC(=CC=C2)N(C)C)NC(=O)C3=CC=C(C=C3)O
Procedure, shortened: as §1

[3] = compound: CC1=NC(=CC=C1)C2=C(N=C(N2)C(C)(C)C)C3=CC4=NC=CN=C4C=C3
Procedure, shortened: as §1

vemurafenib = compound: CCCS(=O)(=O)Nc1ccc(F)c(C(=O)c2c[nH]c3ncc(-c4ccc(Cl)cc4)cc23)c1F [vemurafenib]
Procedure, shortened: as §1

[4] = compound: CCCc1cc(C)[nH]c(=O)c1CNC(=O)c1cc(-c2ccnc(N3CCN(C)CC3)c2)cc2c1cnn2C(C)C
Procedure, shortened: as §1

givinostat = compound: CCN(CC)Cc1ccc2cc(COC(=O)Nc3ccc(C(=O)NO)cc3)ccc2c1 [givinostat]
Procedure, shortened: as §1

barasertib = compound: CCN(CCCOc1ccc2c(Nc3cc(CC(=O)Nc4cccc(F)c4)[nH]n3)ncnc2c1)CCOP(=O)(O)O [barasertib]
Procedure, shortened: as §1

[5] = compound: CC[C@@H]1C(=O)N(C)c2cnc(Nc3ccc(C(=O)NC4CCN(C)CC4)cc3OC)nc2N1C1CCCC1
Procedure, shortened: as §1

[6] = compound: CC[C@H](C)N1C=C(C2=C(C=C(C=C21)C3=CN=C(C=C3)N4CCNCC4)C(=O)NCC5=C(C=C(NC5=O)C)C)C
Procedure, shortened: as §1

[7] = compound: CCn1c(C(=O)N(C2CC2)C2CC2)cc2c3c(ncn3C)c(Nc3cc(C)n(C)n3)nc21
Procedure, shortened: as §1

[8] = compound: CCn1cc(-c2ccnc3[nH]c(-c4cccc(CN(C)C)c4)cc23)c(-c2ccc(NC(=O)N(C)C)cc2)n1
Procedure, shortened: as §1

[9] = compound: CN(C)CC(=O)Nc1ccc2[nH]c(=O)c3ccccc3c2c1
Procedure, shortened: as §1

rosiglitazone = compound: CN(CCOC1=CC=C(C=C1)C[C@H]2C(=O)NC(=O)S2)C3=CC=CC=N3 (racemic) [rosiglitazone]
Procedure, shortened: as §1

[10] = compound: CN1C2=C(C3=C1C(=O)N(N=C3)CC4=CC(=CC=C4)N)SC(=C2)S(=O)C
Procedure, shortened: as §1

[11] = compound: CN1CCC(CNc2ccc3ncc(-c4cccc(OC(F)(F)F)c4)n3n2)CC1
Procedure, shortened: as §1

[12] = compound: CC1=CC=C(C=C1)SC2=C3C=C(SC3=CN=C2)C(=O)N
Procedure, shortened: as §1

Nexturastat A = compound: CCCCN(Cc1ccc(C(=O)NO)cc1)C(=O)Nc1ccccc1 [Nexturastat A]
Procedure, shortened: as §1

[13] = compound: CCCS(=O)(=O)Nc1ccc(F)c(C(=O)c2c[nH]c3ncc(Cl)cc23)c1F
Procedure, shortened: as §1

volasertib = compound: CC[C@@H]1C(=O)N(C)c2cnc(Nc3ccc(C(=O)N[C@H]4CC[C@H](N5CCN(CC6CC6)CC5)CC4)cc3OC)nc2N1C(C)C [volasertib]
Procedure, shortened: as §1

epoxomicin = compound: CC[C@H](C)[C@@H](C(=O)N[C@@H]([C@@H](C)O)C(=O)N[C@@H](CC(C)C)C(=O)[C@]1(CO1)C)NC(=O)[C@H]([C@@H](C)CC)N(C)C(=O)C [epoxomicin]
Procedure, shortened: as §1

Chain of UniProt P53350 (P53350 whole entry, looked up): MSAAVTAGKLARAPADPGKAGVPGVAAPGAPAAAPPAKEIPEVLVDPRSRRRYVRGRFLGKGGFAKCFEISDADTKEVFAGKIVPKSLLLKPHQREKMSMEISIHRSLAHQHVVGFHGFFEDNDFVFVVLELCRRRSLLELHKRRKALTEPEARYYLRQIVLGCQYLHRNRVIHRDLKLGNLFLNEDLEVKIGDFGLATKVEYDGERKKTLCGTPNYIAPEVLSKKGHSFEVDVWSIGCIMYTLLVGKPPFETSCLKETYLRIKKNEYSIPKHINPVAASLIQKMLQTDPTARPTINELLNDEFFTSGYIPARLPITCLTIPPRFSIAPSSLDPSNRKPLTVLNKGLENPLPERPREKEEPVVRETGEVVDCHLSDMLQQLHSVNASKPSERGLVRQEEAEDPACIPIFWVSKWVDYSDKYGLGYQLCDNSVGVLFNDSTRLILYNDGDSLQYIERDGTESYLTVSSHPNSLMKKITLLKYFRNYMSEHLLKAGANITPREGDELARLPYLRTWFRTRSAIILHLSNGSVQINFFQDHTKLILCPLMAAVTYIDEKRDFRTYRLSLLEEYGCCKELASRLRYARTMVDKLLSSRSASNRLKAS
Chain of UniProt Q01970 (Q01970 whole entry, looked up): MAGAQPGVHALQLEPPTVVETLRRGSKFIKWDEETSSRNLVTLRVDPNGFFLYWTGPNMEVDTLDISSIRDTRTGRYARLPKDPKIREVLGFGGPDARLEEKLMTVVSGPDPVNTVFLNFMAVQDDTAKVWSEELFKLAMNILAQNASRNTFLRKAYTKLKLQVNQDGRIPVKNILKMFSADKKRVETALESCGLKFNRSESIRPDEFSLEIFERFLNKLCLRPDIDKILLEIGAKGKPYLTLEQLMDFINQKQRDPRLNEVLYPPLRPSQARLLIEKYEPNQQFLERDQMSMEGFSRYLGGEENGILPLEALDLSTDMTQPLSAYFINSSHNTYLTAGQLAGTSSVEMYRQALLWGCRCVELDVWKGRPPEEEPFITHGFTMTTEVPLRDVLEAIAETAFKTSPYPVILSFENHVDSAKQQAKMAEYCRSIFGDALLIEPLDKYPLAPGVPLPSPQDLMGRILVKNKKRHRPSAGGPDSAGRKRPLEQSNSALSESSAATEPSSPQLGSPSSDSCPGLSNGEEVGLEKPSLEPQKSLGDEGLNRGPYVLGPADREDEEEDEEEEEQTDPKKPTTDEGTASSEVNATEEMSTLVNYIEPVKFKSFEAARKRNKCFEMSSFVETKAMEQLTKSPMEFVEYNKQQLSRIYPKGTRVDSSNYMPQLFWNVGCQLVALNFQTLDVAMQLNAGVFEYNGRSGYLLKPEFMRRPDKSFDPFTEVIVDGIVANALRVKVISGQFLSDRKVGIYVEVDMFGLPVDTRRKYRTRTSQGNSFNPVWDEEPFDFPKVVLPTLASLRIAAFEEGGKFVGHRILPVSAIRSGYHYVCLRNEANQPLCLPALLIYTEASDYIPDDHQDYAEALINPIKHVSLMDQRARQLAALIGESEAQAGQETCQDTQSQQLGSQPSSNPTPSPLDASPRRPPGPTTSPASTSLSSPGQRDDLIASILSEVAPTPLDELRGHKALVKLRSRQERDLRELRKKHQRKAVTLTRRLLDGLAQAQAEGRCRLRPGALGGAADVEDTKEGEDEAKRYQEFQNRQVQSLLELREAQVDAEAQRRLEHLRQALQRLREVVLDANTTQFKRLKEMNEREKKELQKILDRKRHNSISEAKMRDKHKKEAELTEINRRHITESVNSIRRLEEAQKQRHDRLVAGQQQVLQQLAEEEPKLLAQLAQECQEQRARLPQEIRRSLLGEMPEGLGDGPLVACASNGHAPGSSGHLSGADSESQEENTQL
Chain of UniProt Q8TCG2 (Q8TCG2 whole entry, looked up): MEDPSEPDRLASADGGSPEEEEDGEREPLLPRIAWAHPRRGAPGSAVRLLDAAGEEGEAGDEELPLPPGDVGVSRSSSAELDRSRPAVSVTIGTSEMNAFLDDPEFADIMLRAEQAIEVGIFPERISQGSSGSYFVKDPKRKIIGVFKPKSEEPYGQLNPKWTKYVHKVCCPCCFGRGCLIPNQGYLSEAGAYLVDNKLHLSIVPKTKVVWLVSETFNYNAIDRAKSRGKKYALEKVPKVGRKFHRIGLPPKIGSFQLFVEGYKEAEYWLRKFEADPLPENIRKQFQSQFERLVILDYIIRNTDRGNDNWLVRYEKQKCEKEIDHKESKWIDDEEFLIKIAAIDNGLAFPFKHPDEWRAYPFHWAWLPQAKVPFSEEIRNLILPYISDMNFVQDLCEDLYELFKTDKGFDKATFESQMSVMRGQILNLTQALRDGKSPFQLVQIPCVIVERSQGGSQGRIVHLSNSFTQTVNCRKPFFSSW
Chain of UniProt Q15111 (Q15111 whole entry, looked up): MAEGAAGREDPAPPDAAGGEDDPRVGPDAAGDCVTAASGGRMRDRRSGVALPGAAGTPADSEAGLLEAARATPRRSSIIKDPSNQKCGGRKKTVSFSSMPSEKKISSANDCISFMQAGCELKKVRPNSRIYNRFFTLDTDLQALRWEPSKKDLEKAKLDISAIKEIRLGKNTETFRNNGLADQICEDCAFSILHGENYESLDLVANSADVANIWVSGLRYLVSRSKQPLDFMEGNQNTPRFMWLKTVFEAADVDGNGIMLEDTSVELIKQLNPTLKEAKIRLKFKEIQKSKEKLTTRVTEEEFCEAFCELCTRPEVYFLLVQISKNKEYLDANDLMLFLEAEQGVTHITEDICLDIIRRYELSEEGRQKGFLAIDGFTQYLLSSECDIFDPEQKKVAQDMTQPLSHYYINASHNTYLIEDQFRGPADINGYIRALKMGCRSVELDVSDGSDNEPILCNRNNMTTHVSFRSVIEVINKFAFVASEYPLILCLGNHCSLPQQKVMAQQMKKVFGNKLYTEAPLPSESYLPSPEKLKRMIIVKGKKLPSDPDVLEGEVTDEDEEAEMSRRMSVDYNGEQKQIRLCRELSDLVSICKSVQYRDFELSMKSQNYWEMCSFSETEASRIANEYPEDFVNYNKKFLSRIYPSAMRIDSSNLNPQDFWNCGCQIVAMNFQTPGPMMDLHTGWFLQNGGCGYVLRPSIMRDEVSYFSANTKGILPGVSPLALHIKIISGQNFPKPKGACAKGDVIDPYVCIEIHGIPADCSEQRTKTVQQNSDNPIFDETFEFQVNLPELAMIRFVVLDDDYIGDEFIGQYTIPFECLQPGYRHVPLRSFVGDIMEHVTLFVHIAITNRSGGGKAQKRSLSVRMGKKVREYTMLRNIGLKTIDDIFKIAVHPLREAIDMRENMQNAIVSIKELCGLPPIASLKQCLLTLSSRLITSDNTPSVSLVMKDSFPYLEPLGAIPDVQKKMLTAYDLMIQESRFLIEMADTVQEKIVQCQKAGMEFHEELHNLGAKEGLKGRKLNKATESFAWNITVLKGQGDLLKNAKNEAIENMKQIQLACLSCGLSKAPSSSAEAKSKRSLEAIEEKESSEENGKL
Chain of UniProt Q86YH6 (Q86YH6 whole entry, looked up): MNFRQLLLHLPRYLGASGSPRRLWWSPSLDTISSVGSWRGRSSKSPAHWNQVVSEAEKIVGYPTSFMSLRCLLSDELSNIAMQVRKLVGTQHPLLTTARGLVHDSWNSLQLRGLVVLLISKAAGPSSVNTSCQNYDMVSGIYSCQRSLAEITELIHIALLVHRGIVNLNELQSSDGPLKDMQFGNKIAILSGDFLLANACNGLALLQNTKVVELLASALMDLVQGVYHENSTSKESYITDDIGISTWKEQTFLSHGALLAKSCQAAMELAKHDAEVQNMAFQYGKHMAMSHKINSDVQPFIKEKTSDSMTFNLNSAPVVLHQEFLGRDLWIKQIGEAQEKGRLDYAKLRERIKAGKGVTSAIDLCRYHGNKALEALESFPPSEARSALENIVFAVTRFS
Chain of UniProt Q53EL6 (Q53EL6 whole entry, looked up): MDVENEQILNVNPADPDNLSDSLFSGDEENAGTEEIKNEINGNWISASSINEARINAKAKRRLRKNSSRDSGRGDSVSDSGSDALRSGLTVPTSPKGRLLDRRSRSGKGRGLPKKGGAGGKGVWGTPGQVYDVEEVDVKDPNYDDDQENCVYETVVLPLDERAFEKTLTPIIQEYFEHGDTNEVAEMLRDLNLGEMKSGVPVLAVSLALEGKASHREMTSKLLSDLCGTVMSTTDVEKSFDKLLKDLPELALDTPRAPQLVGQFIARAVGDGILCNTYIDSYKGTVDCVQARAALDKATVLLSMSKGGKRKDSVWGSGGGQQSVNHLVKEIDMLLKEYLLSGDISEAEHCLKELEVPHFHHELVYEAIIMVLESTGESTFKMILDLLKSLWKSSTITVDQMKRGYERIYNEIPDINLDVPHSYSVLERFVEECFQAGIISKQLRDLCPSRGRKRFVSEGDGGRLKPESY
Chain of UniProt P07205 (P07205 whole entry, looked up): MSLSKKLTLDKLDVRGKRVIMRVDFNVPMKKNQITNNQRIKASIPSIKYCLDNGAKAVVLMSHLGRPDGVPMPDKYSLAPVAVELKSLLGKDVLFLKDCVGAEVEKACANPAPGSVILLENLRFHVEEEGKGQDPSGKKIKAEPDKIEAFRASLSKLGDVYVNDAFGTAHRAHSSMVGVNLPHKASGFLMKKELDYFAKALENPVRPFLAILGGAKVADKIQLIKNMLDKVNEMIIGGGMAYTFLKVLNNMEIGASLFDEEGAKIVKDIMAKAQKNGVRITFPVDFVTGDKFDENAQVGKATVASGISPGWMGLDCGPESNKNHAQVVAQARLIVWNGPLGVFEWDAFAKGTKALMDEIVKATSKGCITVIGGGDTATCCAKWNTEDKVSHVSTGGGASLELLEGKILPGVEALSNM
Chain of UniProt P35227 (P35227 whole entry, looked up): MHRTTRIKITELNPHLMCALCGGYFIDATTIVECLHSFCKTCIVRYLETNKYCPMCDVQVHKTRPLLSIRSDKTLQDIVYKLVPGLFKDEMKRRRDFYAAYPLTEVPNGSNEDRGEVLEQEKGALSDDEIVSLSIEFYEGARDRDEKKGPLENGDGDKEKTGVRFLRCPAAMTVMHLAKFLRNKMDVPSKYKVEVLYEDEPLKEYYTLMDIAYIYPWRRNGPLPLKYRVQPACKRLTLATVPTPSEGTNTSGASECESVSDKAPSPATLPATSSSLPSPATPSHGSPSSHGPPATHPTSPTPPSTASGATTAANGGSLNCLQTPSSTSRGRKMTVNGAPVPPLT

Target	log2 fold change [1]	log2 fold change [2]	log2 fold change [3]	log2 fold change (vemurafenib)	log2 fold change [4]	log2 fold change (givinostat)	log2 fold change (barasertib)	log2 fold change [5]	log2 fold change [6]	log2 fold change [7]	log2 fold change [8]	log2 fold change [9]	log2 fold change (rosiglitazone)	log2 fold change [10]	log2 fold change [11]	log2 fold change [12]	log2 fold change (Nexturastat A)	log2 fold change [13]	log2 fold change (volasertib)	log2 fold change (epoxomicin)
PI4K2B (UniProt Q8TCG2)	-0.082	-0.002	-0.013	0.059	0.144	0.019	0.146	-0.147	-0.039	-0.057	0.045	-0.024	0.004	0.079	-0.1	–	–	–	–	–
PLK1 (UniProt P53350)	0.003	-0.052	-0.012	0.018	0.042	-0.314 (active)	0.015	–	0.049	-0.023	0.033	-0.016	0.016	-0.029	-0.068	-0.03	0.003	0.029	-2.06 (active)	0.044
PXK (UniProt Q7Z7A4)	0.017	-0.059	0.011	0.017	-0.046	0.022	0.002	-0.136	0.04	0.004	-0.012	0.027	0.046	-0.028	-0.208	-0.041	-0.018	0.071	-0.077	0.029
PRG4 (UniProt Q92954)	-0.099	0.034	0.106	0.008	-0.069	0.102	-0.023	0.073	-0.18	0.053	0.075	-0.239	0.085	0.015	-0.228	–	-0.007	–	–	-0.294
PLCL1 (UniProt Q15111)	0.056	-0.061	0.03	0.068	0.159	0.21	0.205	-0.018	0.232	-0.206	0.311	0.035	-0.128	–	-0.094	–	0.253	–	–	-0.034
PCGF2 (UniProt P35227)	-0.043	-0.058	0.033	0	0.056	0.046	0.113	-0.131	0.012	-0.054	-0.02	-0.03	0.028	-0.071	-0.282 (active)	-0.056	-0.01	-0.033	-0.089	-0.005
PDSS2 (UniProt Q86YH6)	-0.215	0.017	-0.083	-0.03	–	-0.046	0.027	0.021	0.12	0.048	-0.069	0.05	0.055	0.02	0.018	0.093	-0.126	0.244	0.016	0.024
PGK2 (UniProt P07205)	0.019	0.058	0.05	-0.084	-0.006	–	-0.046	0.054	-0.028	–	0.123	-0.112	0.023	-0.059	0.06	-0.075	0.039	-0.051	0.123	-0.037
POLR1A (UniProt O95602)	-0.082	-0.019	-0.185	0.052	0.321	0.083	0.016	0.059	-0.26	0.063	-0.066	-0.086	0.015	0.056	0.054	-0.198	0.489 (active)	0.062	0.071	-0.037
PPID (UniProt Q08752)	0.011	-0.047	0.005	0.097	0.104	0.122	0.057	-0.076	0.132	-0.046	-0.058	0.087	0.062	-0.015	-0.173	0.091	0.008	0.105	-0.366 (active)	0.026
PDCD4 (UniProt Q53EL6)	0.029	-0.043	0.016	0.083	-0.06	0.103	0.002	-0.26	-0.013	-0.045	-0.053	0.065	0.056	-0.107	0.011	0.012	-0.11	0.107	-0.585 (active)	0.055
PLCB3 (UniProt Q01970)	0.033	-0.04	0.033	0.024	-0.032	-0.014	0.018	-0.05	0.044	0.026	-0.08	0.02	0.058	-0.009	-0.246 (active)	0.021	-0.019	0.045	-0.037	0.009
PARP16 isoform 3 (UniProt Q8N5Y8)	0.066	–	0	-0.06	-0.016	0.04	0.032	0.103	0.067	0.006	-0.252 (active)	0.061	0.09	-0.008	0.096	0.298 (active)	0.022	0.132	-0.025	0.029
PEX5 isoform 4 (UniProt P50542)	0.089	-0.018	–	-0.066	–	0.127	–	–	–	0.096	–	-0.017	–	0.366	–	–	0.145	–	–	0.2
PBX2 (UniProt P40425)	0.049	0.001	0.165	0.099	0.026	0.138	0.03	–	0.025	-0.03	-0.009	0.023	0.052	-0.056	0.024	0.089	0.072	0.136	-0.251	0.123
PKN2 (UniProt Q16513)	0.104	-0.005	-0.012	0.05	0.032	0.034	0.106	–	0.159	-0.197	-0.046	0.009	0.026	0.027	-0.288 (active)	0.018	0.042	0.086	-0.135	-0.027
PNN (UniProt Q9H307)	-0.101	0.084	0.011	–	0.004	0.121	0.027	0.248	-0.077	-0.052	0.021	–	0.003	0.067	-0.042	0.003	0.03	0.04	-0.039	-0.07
PTK2B (UniProt Q14289)	-0.09	0	-0.008	-0.129	0.06	0.421	0.031	–	-0.244	-0.198	-0.141	0.017	0.165	0.082	-0.051	0.06	0.217	0	-1.28 (active)	-0.012
